Data: PubChem BioAssay (EPA / NIEHS)
Active and inactive are the calls of the source. Rule for the calls: active = hit-call score of the fitted dose curve at least 0.9, where 1 is the maximum; inactive = score below 0.9.

Columns and labels:
[1] = ATG_E_Box_CIS: Attagene CIS-FACTORIAL HepG2 Assay for human Enhancer Box (E-box) (AID 2282936); conditions: HepG2 E-box cis-reporter transcription, actives raise or lower the signal
Procedure, shortened: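 Multiplexed CIS reporter system in transiently transfected HepG2 cells measures native transcription factor activity. Reporter RNA after 24 h exposure is profiled by RT-PCR-capillary electrophoresis.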

[2] = ATG_M_61_CIS: Attagene CIS-FACTORIAL HepG2 Assay for M61 Transcription Factor (Internal Marker) (AID 2282937); conditions: HepG2 Attagene CIS-FACTORIAL M61 internal marker reporter; actives raise or lower the signal
Procedure, shortened: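 Using transiently transfected HepG2 liver cells, reporter transcript levels were assessed 24 h post-dosing by RT-PCR and capillary electrophoresis. Changes in either direction were fitted relative to DMSO controls.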

[3] = ATG_EGR_CIS: Attagene CIS-FACTORIAL HepG2 Assay for human Early Growth Response 1 (EGR1) (AID 2282938); conditions: HepG2 Attagene CIS-FACTORIAL EGR reporter mRNA; actives raise or lower the signal
Procedure, shortened: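 Fluorescent capillary-electrophoresis signal of reporter cDNA fragments serves as read-out. HepG2 cells bear transiently transfected cis-promoter reporter units and are exposed 24 h; gain- or loss-of-signal is fitted against DMSO.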

[4] = ATG_M_19_CIS: Attagene CIS-FACTORIAL HepG2 Assay for M19 Transcription Factor (Internal Marker) (AID 2282939); conditions: HepG2 Attagene CIS-FACTORIAL M19 internal marker reporter; actives raise or lower the signal
Procedure, shortened: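 Transfect HepG2 with MRTU reporter library → dose chemical, 24 h → isolate total RNA, reverse-transcribe with oligo(dT) → PCR, 6-FAM label, HpaI cut (2 h, 37 C) → capillary electrophoresis. Bidirectional fit vs DMSO.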

[5] = ATG_Ets_CIS: Attagene CIS-FACTORIAL HepG2 Assay for human Erythroblast Transformation Specific (ETS) (AID 2282941); conditions: HepG2 ETS cis-reporter transcription, actives raise or lower the signal
Procedure, shortened: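 Human HepG2 hepatoma cells were transiently transfected with promoter-driven reporter constructs and treated for 24 hours. Reporter transcripts were quantified by RT-PCR with fluorescent primer extension; bidirectional curve fitting used DMSO as reference.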

[6] = molecular target: Hepatocyte nuclear factor 3-beta (Homo sapiens) (UniProt Q9Y261); assay: ATG_FoxA2_CIS: Attagene CIS-FACTORIAL HepG2 Assay for human Forkhead box A2 (FOXA2) (AID 2282942); conditions: HepG2 cis-reporter transcription factor activity, 24 h; actives raise or lower the signal
Procedure, shortened: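 Fluorescence signal of reporter cDNA fragments, separated by capillary electrophoresis, reflects endogenous transcription factor activity in transfected HepG2 after 24 h. Both increases and decreases fitted against DMSO.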

[7] = ATG_FoxO_CIS: Attagene CIS-FACTORIAL HepG2 Assay for human Forkhead box O (FoxO) (AID 2282943); conditions: HepG2 Attagene cis-reporter, FoxO element, mRNA; actives raise or lower the signal
Procedure, shortened: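 HepG2 cells transiently transfected with cis-promoter-driven multiple reporter transcription units; 24 h after chemical dosing, reporter mRNA quantified by RT-PCR, fluorescent primer extension, HpaI digestion and capillary electrophoresis. Bidirectional fitting versus DMSO baseline.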

[8] = ATG_GATA_CIS: Attagene CIS-FACTORIAL HepG2 Assay for human GATA Binding Protein (AID 2282944); conditions: HepG2 GATA cis-element reporter, Attagene multiplex mRNA; actives raise or lower the signal
Procedure, shortened: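 Transient MRTU transfection, HepG2, 24 h compound exposure. Total RNA → oligo(dT) RT → PCR → 6-FAM primer extension → HpaI cut → CE. Bidirectional fit vs DMSO.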

[9] = ATG_GLI_CIS: Attagene CIS-FACTORIAL HepG2 Assay for human Zinc Finger Protein GLI1 (AID 2282945); conditions: HepG2, Attagene cis-factorial reporter mRNA, GLI element; actives raise or lower the signal
Procedure, shortened: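 HepG2 cells transiently transfected with cis-promoter multiplexed reporter units report endogenous transcription factor activity. After 24 h chemical exposure, reporter mRNA was quantified by RT-PCR, 6-FAM labelling, HpaI digestion and capillary electrophoresis, with bidirectional fitting against DMSO.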

[10] = molecular target: Bile acid receptor (Homo sapiens) (UniProt Q96RI1); assay: ATG_IR1_CIS: Attagene CIS-FACTORIAL HepG2 Assay for human Nuclear Receptor Subfamily 1 Group H Member 4 (NR1H4), IR1 submotif (AID 2282946); conditions: IR1 reporter transcription, actives raise or lower the signal
Procedure, shortened: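 Transient MRTU transfection, HepG2; 24 h dosing; RNA → RT-PCR → 6-FAM primer extension → HpaI digest → capillary electrophoresis fluorescence. Gain/loss of signal fitted relative to DMSO.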

[11] = ATG_GRE_CIS: Attagene CIS-FACTORIAL HepG2 Assay for human Glucocorticoid Response Elements (GRE) (AID 2282947); conditions: HepG2 GRE cis-reporter, Attagene multiplex mRNA; actives raise or lower the signal
Procedure, shortened: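 Following 24 h chemical exposure of transiently transfected HepG2 cells, total RNA was reverse-transcribed and reporter cDNA amplified, fluorescently labelled and sized by capillary electrophoresis. Signal gain or loss was fitted relative to DMSO vehicle.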

[12] = ATG_M_32_CIS: Attagene CIS-FACTORIAL HepG2 Assay for M32 Transcription Factor (Internal Marker) (AID 2282949); conditions: HepG2 Attagene cis-factorial M32 reporter, mRNA; actives raise or lower the signal;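 note: background control marker of the multiplexed CIS panel rather than a real target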
Procedure, shortened: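 Fluorescent capillary electrophoresis peaks of HpaI-digested, FAM-labelled RT-PCR reporter products give the signal. Source: transiently transfected human liver HepG2 cells, 24 h after chemical dosing; bidirectional fitting against DMSO.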

[13] = ATG_M_06_CIS: Attagene CIS-FACTORIAL HepG2 Assay for M06 Transcription Factor (Internal Marker) (AID 2282950); conditions: HepG2 Attagene CIS-FACTORIAL M06 internal marker reporter; actives raise or lower the signal
Procedure, shortened: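 Read-out is fluorescence of labelled reporter cDNA fragments resolved by capillary electrophoresis after RT-PCR. Cells: HepG2 carrying transfected cis-promoter reporter units, treated 24 h. Gain or loss of signal fitted relative to DMSO.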

[14] = molecular target: Hepatocyte nuclear factor 6 (Homo sapiens) (UniProt Q9UBC0); assay: ATG_HNF6_CIS: Attagene CIS-FACTORIAL HepG2 Assay for human Hepatocyte Nuclear Factor 6 (HNF6) (AID 2282952); conditions: HepG2 Attagene cis-factorial HNF6 reporter transcription; actives raise or lower the signal
Procedure, shortened: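 Multiplexed mRNA reporter assay in transfected HepG2; 24 h dosing; RT-PCR plus capillary electrophoresis fluorescence; DMSO-referenced bidirectional curve fitting.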

[15] = molecular target: Heat shock factor protein 1 (Homo sapiens) (UniProt Q00613); assay: ATG_HSE_CIS: Attagene CIS-FACTORIAL HepG2 Assay for human Heat Shock Transcription Factor 1 (HSE) (AID 2282953); conditions: HepG2 HSE cis-reporter, Attagene RNA transcription; actives raise or lower the signal
Procedure, shortened: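 HepG2, transient MRTU transfection, cis-promoter reporters (endogenous TF activity). 24 h compound. RNA → oligo(dT) RT → PCR → 6-FAM primer extension → HpaI cut → CE. Bidirectional fit vs DMSO.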

[16] = ATG_MRE_CIS: Attagene CIS-FACTORIAL HepG2 Assay for human Metal Responsive Element (MRE) (AID 2282954); conditions: HepG2 MRE cis-reporter transcription, Attagene multiplex; actives raise or lower the signal
Procedure, shortened: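 Step one: transfect HepG2 with cis-regulated reporter units. Step two: dose 24 h. Step three: isolate RNA, RT-PCR, 6-FAM label, HpaI digest, capillary electrophoresis. Fit bidirectionally to DMSO.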

[17] = ATG_PBREM_CIS: Attagene CIS-FACTORIAL HepG2 Assay for human Phenobarbital-responsive Enhancer Module (PBREM) (AID 2282955); conditions: HepG2 PBREM cis-reporter, Attagene multiplexed transcription; actives raise or lower the signal
Procedure, shortened: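 Readout: reporter mRNA, fluorescent RT-PCR fragments separated by capillary electrophoresis. System: HepG2 transiently transfected with cis-regulated reporter units. Exposure: 24 h. Analysis: bidirectional, DMSO baseline.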

[18] = ATG_ISRE_CIS: Attagene CIS-FACTORIAL HepG2 Assay for human Interferon Regulatory Factor 1 (IRF1) binding to an Interferon-Stimulated Response Element (ISRE) (AID 2282948); conditions: HepG2 ISRE cis-reporter (Attagene), mRNA transcription readout; actives raise or lower the signal
Procedure, shortened: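 Cell-based cis-reporter assay; HepG2; 24 h exposure; reporter mRNA by RT-PCR plus capillary electrophoresis fluorescence; activity in either direction scored relative to DMSO.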

[19] = molecular target: Hypoxia-inducible factor 1-alpha (Homo sapiens) (UniProt Q16665); assay: ATG_HIF1a_CIS: Attagene CIS-FACTORIAL HepG2 Assay for human Hypoxia Inducible Factor 1 (HIF1A) (AID 2282951); conditions: HepG2 Attagene cis-factorial HIF1a reporter transcription; actives raise or lower the signal
Procedure, shortened: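 Endogenous-TF cis reporter readout, human HepG2 cells, 24 h incubation; mRNA detected via RT-PCR and capillary electrophoresis fluorescence; DMSO-normalised bidirectional fitting.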

Measured: AC50

Chain of Hepatocyte nuclear factor 6 (Homo sapiens) (Q9UBC0 whole entry, looked up): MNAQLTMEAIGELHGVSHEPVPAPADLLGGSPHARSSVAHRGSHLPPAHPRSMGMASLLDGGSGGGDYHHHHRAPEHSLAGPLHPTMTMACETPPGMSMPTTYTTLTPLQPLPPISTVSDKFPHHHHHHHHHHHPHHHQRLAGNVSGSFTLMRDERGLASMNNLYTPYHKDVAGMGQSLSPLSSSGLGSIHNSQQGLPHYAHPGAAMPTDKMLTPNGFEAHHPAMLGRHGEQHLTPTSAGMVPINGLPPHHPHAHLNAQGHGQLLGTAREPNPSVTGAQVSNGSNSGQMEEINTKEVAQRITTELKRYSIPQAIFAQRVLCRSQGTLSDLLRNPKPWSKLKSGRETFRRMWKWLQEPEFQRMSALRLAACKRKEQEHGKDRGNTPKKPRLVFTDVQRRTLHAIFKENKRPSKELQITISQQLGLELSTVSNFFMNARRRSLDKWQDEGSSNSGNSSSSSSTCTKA
Chain of Bile acid receptor (Homo sapiens) (Q96RI1 whole entry, looked up): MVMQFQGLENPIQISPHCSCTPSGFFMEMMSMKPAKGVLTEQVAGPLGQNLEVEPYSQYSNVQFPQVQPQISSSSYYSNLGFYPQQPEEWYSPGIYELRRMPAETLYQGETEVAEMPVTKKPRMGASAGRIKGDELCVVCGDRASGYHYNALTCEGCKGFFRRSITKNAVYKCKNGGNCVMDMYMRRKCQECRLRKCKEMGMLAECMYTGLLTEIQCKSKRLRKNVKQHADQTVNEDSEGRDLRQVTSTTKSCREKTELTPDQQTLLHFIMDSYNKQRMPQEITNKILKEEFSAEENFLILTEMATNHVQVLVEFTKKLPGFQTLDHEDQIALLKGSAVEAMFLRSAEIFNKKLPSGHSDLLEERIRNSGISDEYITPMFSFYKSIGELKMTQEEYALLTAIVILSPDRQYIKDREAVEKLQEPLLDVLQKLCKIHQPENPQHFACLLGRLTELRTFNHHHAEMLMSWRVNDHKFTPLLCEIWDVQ
Chain of Heat shock factor protein 1 (Homo sapiens) (Q00613 whole entry, looked up): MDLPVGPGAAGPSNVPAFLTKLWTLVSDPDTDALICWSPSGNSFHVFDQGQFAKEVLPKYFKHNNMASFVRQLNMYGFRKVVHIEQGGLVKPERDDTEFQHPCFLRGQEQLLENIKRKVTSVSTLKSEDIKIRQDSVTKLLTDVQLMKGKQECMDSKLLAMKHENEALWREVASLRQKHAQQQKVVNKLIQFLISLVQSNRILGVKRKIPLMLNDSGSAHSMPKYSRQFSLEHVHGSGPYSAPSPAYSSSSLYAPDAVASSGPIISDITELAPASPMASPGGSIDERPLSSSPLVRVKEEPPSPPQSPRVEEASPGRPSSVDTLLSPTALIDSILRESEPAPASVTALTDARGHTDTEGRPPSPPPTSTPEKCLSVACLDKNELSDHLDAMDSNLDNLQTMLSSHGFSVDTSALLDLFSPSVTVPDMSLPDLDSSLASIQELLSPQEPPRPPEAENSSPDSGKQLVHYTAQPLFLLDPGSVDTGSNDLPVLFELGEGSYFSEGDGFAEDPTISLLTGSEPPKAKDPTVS
Chain of Hepatocyte nuclear factor 3-beta (Homo sapiens) (Q9Y261 whole entry, looked up, the tested form may be a part): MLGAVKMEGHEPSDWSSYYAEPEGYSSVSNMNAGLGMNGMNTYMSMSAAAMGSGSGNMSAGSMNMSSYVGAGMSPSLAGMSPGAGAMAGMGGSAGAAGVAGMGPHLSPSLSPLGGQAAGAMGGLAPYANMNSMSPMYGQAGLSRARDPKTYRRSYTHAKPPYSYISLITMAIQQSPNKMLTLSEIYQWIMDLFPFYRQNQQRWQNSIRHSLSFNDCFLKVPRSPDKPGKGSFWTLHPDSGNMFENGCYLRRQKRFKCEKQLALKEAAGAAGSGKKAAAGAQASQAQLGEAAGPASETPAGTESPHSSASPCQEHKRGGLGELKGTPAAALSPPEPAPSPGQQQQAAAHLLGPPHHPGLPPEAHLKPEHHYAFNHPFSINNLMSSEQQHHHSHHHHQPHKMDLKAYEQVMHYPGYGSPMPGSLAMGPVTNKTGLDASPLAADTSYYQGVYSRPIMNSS
Chain of Hypoxia-inducible factor 1-alpha (Homo sapiens) (Q16665 whole entry, looked up): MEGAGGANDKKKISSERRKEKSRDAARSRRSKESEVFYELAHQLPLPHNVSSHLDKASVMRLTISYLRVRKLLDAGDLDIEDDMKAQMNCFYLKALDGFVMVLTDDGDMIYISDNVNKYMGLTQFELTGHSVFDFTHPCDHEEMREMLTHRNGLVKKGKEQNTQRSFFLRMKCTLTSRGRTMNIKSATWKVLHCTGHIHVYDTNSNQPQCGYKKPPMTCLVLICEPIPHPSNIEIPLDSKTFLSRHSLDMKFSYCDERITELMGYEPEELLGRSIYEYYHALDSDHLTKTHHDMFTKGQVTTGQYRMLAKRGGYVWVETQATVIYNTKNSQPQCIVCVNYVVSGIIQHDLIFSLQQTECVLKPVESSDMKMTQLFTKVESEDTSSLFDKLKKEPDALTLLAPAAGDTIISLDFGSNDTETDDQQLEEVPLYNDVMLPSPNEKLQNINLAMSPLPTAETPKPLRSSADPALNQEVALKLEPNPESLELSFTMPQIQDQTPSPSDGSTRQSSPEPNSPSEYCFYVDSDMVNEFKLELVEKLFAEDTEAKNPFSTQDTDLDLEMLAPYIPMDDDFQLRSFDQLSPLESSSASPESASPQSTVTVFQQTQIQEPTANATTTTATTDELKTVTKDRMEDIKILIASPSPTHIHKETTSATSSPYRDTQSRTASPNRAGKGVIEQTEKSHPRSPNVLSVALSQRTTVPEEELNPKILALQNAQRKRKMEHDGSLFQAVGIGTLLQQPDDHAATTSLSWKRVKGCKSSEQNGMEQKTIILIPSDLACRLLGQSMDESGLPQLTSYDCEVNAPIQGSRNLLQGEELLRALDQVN

c1cc2ccc3cccc4ccc(c1)c2c34
not listed: [18] | [19]
inactive: all other assays above

Cc1ccccc1CO[C@@H]1C[C@@]2(C(C)C)CC[C@]1(C)O2
not listed: [10] | [11]
inactive: all other assays above

CCCCCCCCCC[N+](C)(C)CCCCCCCCCC
active: [1] 40.8 µM | [3] 6.79 µM | [8] 100 µM | [9] 100 µM | [10] 5.11 µM | [11] 8.55 µM | [16] 4.45 µM
not listed: [18]
inactive: all other assays above

O=C(O)C(F)(F)C(F)(F)C(F)(F)C(F)(F)C(F)(F)F
not listed: [10] | [18] | [19]
inactive: all other assays above

CCC(C)(CC)c1cc(NC(=O)c2c(OC)cccc2OC)on1
active: [16] 14.4 µM | [17] 1.43 µM
not listed: [10] | [11] | [19]
inactive: all other assays above

O=C(NC(=O)c1c(F)cccc1F)Nc1cc(Cl)c(OC(F)(F)C(F)F)c(Cl)c1
not listed: [10] | [18] | [19]
inactive: all other assays above

C[C@]12CCC(=O)C=C1CC[C@@H]1[C@@H]2CC[C@]2(C)C(=O)CC[C@@H]12
not listed: [11] | [18] | [19]
inactive: all other assays above
